VP16 counter: Gal4-VP16 reporter inhibition counter-screen; Drosophila S2 Gal4-VP16 UAS-luciferase, luminescence, 20 h; Potency, µM (series often up to 53.6 µM), usual class: inhibitors; 310,000 tested, 3.5% active; AID 2546;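 also: Gal4-VP16 expression switched on by copper sulfate through the metallothionein promoter; nearly all actives have a fitted effect of over 50% in size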
TRPV1 ag: human TRPV1 agonism; Q8NER1; TRPV1-expressing cells, Fluo-8 calcium influx, agonist mode; activation, % at 8.33 µM; 320,000 tested, 0.19% active; in the data active = activation above about 80%; inconclusive = between about 30% and that limit
Target sequence (Q8NER1 whole entry, looked up): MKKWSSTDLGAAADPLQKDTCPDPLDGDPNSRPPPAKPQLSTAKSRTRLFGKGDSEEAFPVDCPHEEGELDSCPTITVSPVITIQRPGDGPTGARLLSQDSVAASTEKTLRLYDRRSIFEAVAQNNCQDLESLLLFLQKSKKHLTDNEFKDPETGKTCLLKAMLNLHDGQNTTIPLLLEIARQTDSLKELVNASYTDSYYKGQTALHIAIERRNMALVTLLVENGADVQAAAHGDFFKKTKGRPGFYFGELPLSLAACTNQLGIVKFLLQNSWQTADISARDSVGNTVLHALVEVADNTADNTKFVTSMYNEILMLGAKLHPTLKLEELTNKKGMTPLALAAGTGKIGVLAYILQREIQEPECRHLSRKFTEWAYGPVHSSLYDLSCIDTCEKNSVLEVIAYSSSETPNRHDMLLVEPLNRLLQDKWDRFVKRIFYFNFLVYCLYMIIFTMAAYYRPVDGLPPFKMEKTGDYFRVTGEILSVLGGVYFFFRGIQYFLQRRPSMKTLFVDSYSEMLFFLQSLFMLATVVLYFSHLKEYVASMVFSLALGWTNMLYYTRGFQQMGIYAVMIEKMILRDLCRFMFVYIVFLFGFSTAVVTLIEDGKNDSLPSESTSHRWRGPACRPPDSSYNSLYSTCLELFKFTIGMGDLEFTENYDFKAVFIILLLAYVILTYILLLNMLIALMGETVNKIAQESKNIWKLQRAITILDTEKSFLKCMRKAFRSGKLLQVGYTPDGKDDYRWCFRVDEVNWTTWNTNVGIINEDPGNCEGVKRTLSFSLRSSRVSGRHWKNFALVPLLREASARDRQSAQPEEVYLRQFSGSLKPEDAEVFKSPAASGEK
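TRPV1-expressing cells were cultured overnight at 35.5C and loaded with Fluo-8 calcium dye for 40 to 90 min at room temperature. After a 10 s baseline, compound was added and calcium influx was read kinetically for 3 min (ex 480/em 520 nm).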
uPA generation: blocks generation of uPA at the cell surface | cell surface uPA generation assay, qHTS | Potency, µM (top dose mostly 38.3 µM), usual class: inhibitors | 330,000 tested, 0.31% active | AID 540303; active = well fitted inhibition curve with a large enough effect; inconclusive = small, poorly fitted or top-dose-only effect; inactive = no such curve, though single readings can be large or run the other way; tested in mouse RAW 264.7 cells; also: nearly all actives have a fitted effect of over 55% in size
TRPV1 PAM: enhances activation of the human vanilloid receptor TRPV1. Q8NER1. TRPV1-expressing cells, Fluo-8 calcium influx, capsaicin EC20 potentiation. 320,000 tested, 0.02% active. potentiation, % at 8.33 µM; in the data active = potentiation above about 80%; inconclusive = between about 30% and that limit
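Fluo-8 calcium influx in TRPV1-expressing cells, kinetic read (ex 480/em 520 nm). Compound added and read 3 min for agonist activity, followed by capsaicin at EC20 final and 2 min further read for enhancement.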
RORg inh: ROR gamma (mouse) transcription inhibition; Drosophila S2 Gal4-RORgamma UAS-luciferase reporter, 20 h; Potency, µM (doses to about 53.6 µM), hits mostly inhibitors; 310,000 tested, 5.4% active; AID 2551; also: nearly all actives have a fitted effect of over 60% in size
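Using a luciferase readout, inhibitors were identified by reduced reporter activity in Drosophila cells coexpressing a copper-inducible Gal4–ROR gamma fusion and UAS-driven Photinus luciferase, incubated 20 hr after 700 uM copper sulfate.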
A number is an active result; 0 = inactive; ? = inconclusive; - = no result given; [ ] = remark or other dose. Hits are enriched below; roughly 5.8% of the tested compounds scored in any of these assays. Unless noted, calls follow the shape of the dose curve; as a rule, active = well fitted curve in the direction sought with a large enough effect; inconclusive = small, poorly fitted or top-dose-only effect, or another doubt; inactive = no such curve, though single readings can be large; an effect the other way counts as inactive or inconclusive.

SMILES	VP16 counter	TRPV1 ag	uPA generation	TRPV1 PAM	RORg inh
COc1cccc(-c2csc(N3CCN(Cc4ccccc4)CC3)n2)c1	?	0	-	0	13µM
Cc1ccccc1C(=O)NCCOc1ccccc1Cl	0	0	0	0	0
NCCC[C@@H](CC(=O)N[C@@H]1CCNC[C@H]1C(=O)N[C@H](CC(=O)N[C@@H](CCC(=O)O)CC(=O)O)Cc1c[nH]c2ccccc12)NC(=O)C[C@H](Cc1c[nH]c2ccccc12)NC(=O)[C@@H]1CNCC[C@H]1N	0	-	-	-	0
O=C(Cn1nc(-c2cccc(Cl)c2)ccc1=O)NCC1COCCO1 (configuration not stated)	-	0	0	0	-
CC(=O)n1cc(/C=N/NC(=O)c2sc(C)nc2C)c2ccccc21	?	0	0	0	14µM
CCOc1ncccc1C(=O)OCC(=O)Nc1ccc(-c2nc3ccc(C)cc3s2)cc1	?	0	0	0	0.398µM
O=C1c2ccccc2NC(c2ccccc2)N1/N=C/c1ccccc1 (configuration not stated)	11.2µM	0	0	0	10µM
Cn1c(=O)c2c(nc(NCCc3ccccc3)n2Cc2ccc(F)cc2)n(C)c1=O	22µM	0	?	0	?
COc1ccc(C(C(=O)Nc2ccc(C(C)C)cc2)N(C)C(=O)c2ccc(=O)[nH]c2)cc1 (configuration not stated)	0	0	0	0	18µM
COc1ccc(C(=O)COC(=O)CNC(=O)c2ccccc2)cc1F	-	0	0	0	-
CC(C)CC(=O)NC(=S)Nc1ccc(NC(=O)c2cccs2)cc1	0	0	0	0	?
O=C(c1ccncc1)N1N=C(C2CC2)CC1(O)C(F)(F)F (configuration not stated)	0	0	0	0	11µM
O=C(N/N=C/c1ccc[nH]1)c1ccc(Cl)cc1	10µM	0	0	0	3.2µM
Cc1ccc(S(=O)(=O)N[C@H]2COC(=O)C/C=C\[C@@H](C)[C@H](NS(=O)(=O)c3ccc(C)cc3)COC(=O)C/C=C\[C@H]2C)cc1	0[10 µM]	-	-	-	0[10 µM]
CCOC(=O)[C@H]1[C@H]2COc3ccc(Cl)cc3[C@@H]2N2C(=O)c3ccc(C)cc3NC(=O)[C@@]12C	-	98.9	0	?	-
Cc1ccc2c(c1)-c1c(ssc1=S)C(C)(C)N2C(=O)CSc1nncn1C	0	0	0	0	0
Cc1cc(C)cc(NC(=O)C(OC(=O)c2ccc([N+](=O)[O-])o2)c2ccccc2)c1 (configuration not stated)	0	0	0	0	?
O=C1CSC(=S)N1/N=C/C=C/c1ccccc1	?	0	0	0	2.5µM
O=C(Nc1ccc(Br)cc1)c1ccc2c(c1)OCO2	0	?	0	0	?
COc1ccc(C(=O)NNS(=O)(=O)c2ccccc2)cc1OC	0	0	0	0	0[1.91 µM]
O=C(Nc1ccncc1)c1cn(-c2ccccc2)nc1-c1cccs1	0	0	0	0	0
CN(C)C(=O)c1ccc(-c2cncnc2NCc2cccnc2)cc1	0	-	-	-	0
CC(C)(C)NC(=O)COC(=O)c1ccccc1Oc1ccccc1	0	0	0	0	0
CCOc1cc(/C=N/n2c(COc3ccccc3)n[nH]c2=S)ccc1O	?	0	0	?	5µM
COCCn1c(=S)[nH]c2cc(C(=O)N3CC(C)CC(C)C3)ccc2c1=O (configuration not stated)	?	0	0	0	11µM
SMILES	VP16 counter	TRPV1 ag	uPA generation	TRPV1 PAM	RORg inh
CCOc1ccc(S(=O)(=O)Nc2cnc3ccccc3c2)cc1	6.3µM	0	0	0	?
Cc1ccc(C(=O)CSc2nccn2-c2ccccc2)cc1	?	?	0	0	10µM
COC(=O)CCC(=O)Oc1ccc(OC(=O)CCC(=O)OC)cc1	?	0	-	?	13µM
COc1ccccc1NC(=S)NC1CCCCCC1	3.98µM	0	0	0	6.31µM
CC(C)Oc1ccc(C(=O)Nc2ccccc2N2CCOCC2)cc1	0	0	0	0	0
Cc1nc(C(=O)NNC(=O)c2cccc(Cl)c2)c(C(F)(F)F)o1	0	0	0	0	8.9µM
CO/N=C(/C(=O)N[C@@H]1C(=O)N2C(C(=O)O)=C(CSc3cnns3)CS[C@H]12)c1csc(N)n1	0	-	-	-	0
O=C(C[n+]1ccc2ccccc2c1)c1ccc(NC(=O)c2ccccc2)cc1	0	0	0	0	0
Cc1ccc(C)c(/C=N/NC(=S)NCCc2ccccc2)c1	7.94µM	0	0	0	7.08µM
Oc1c(C(c2cccs2)N2CCN(c3ccccc3)CC2)ccc2cccnc12 (configuration not stated)	7.9µM	0	-	0	5µM
Cc1ccc(NC(=O)CSc2nnc(CNC(=O)c3ccco3)o2)cc1Cl	0	0	0	0	0
Cc1ccc2nc(-c3ccc(NC(=O)COC(=O)c4ccc(Br)o4)cc3)sc2c1	3.98µM	0	0	0	0.282µM
Cc1ccn2c(NC3CCCC3)c(-c3ccccn3)nc2c1	0[10 µM]	?	0	0	3.5µM
CNC(=S)NCc1ccc(OC)cc1	0	0	0	0	0
CCN(CC)c1ccc(/C=N/NC(=O)c2cccc(S(=O)(=O)Nc3ccccc3OC)c2)c(O)c1	4.5µM	0	0	0	2.5µM
Cc1ccccc1-c1nc(CN(Cc2c(C)nn(C)c2C)C2CC2)c(C)o1	13µM	?	0	0	5.6µM
O=C(Nc1ccccc1C(=O)N/N=C/c1ccco1)c1ccc(F)cc1	5µM	0	0	0	1.1µM
Cc1ccc(S(=O)(=O)N2CCOCC2)cc1C(=O)Nc1ccc2c(c1)CCC2	0	83	0	0	0
CC(CCc1ccccc1)NC(=O)CCNC(=O)Cn1ccc2ccccc2c1=O (configuration not stated)	0	0	0	0	0
Cc1ccc(Cl)cc1NC(=O)Nc1cccs1	0	0	0	0	14µM
COc1cccc(C(=O)Nc2ccccc2N2CCCC2)c1	0	-	0	-	0
CC(C)(C)OC(=O)N[C@@H](Cc1ccccc1)c1nnc(SCC(=O)O)o1	0	0	0	0	0
Cc1cc(C)n(CCNS(=O)(=O)c2ccc(C)c(C)c2)n1	0	0	0	0	0
COc1ccc(/C=C2/SC(=S)N(CCC(=O)O)C2=O)cc1	?	0	0	0	5µM
COc1ccc(C(=O)N2N=C(c3ccccc3)CC2(O)C(F)(F)F)cc1 (configuration not stated)	0[10 µM]	0	0	0	16µM
SMILES	VP16 counter	TRPV1 ag	uPA generation	TRPV1 PAM	RORg inh
CCOC(=O)[C@H]1[C@H]2COc3ccc(Cl)cc3[C@@H]2N2C(=O)c3ccc(F)cc3NC(=O)[C@@]12C	-	82.8	0	0	-
CCCc1ccc(Oc2cn[nH]c2-c2ccc(O)c(C)c2O)cc1	?	0	0	0	?
CCC(NC(=O)Nc1nnc(C(F)(F)F)s1)(C(F)(F)F)C(F)(F)F	3.5µM	0	0	0	?
CC(=O)N(c1ccc(Cl)cc1)c1cn(C(C)=O)c2ccccc12	0	0	0	0	0
N#C/C(=C\Nc1ccc2c(c1)OCCO2)c1nc(-c2ccccc2)cs1	0	0	0	?	0[10 µM]
CCOC(=O)c1c(-c2ccc(C)o2)csc1NC(=O)COC(=O)c1cccs1	20µM	0	0	0	?
COc1ccccc1-n1cc(-c2ccc(C)cc2)[nH]c1=S	7.1µM	0	0	0	2.8µM
CCc1nc(N2CCCCC2C)c2oc3ccccc3c2n1 (configuration not stated)	?	0	-	0	18µM
Cc1ccc(C(=O)NC(=S)Nc2ccccc2N2CCCC2)cc1[N+](=O)[O-]	?	0	0	0	?
[O-][n+]1onc2c1CCC(=N/O)/C2=N\Nc1ccccc1	0	0	-	0	?
